Common to all, as to assay type: functional
For assay [1], the target named is Solute carrier family 2, facilitated glucose transporter member 1 (Homo sapiens) (UniProt P11166). Kind of assay: ST_JUDE_LEISH: Cytotoxicity at 2uM final concentration against transgenic Leishmania Mexicana promastigotes LmGLUT1 that are glucose transport deficient and complemented with the human glucose transporter GLUT1. Activity is measured by DNA content using SYBR green in vitro.

In assay [2] the target is Hexose transporter 1 (Plasmodium falciparum) (UniProt O97467). Nature of the assay: ST_JUDE_LEISH: Cytotoxicity at 2uM final concentration against transgenic Leishmania Mexicana promastigotes LmPfHT that are glucose transport deficient and complemented with the Plasmodium falciparum hexose transporter. Activity is measured by DNA content using SYBR green in vitro.
The target in assay [3] is Glucose transporter (Leishmania mexicana) (UniProt O61059). Kind of assay: ST_JUDE_LEISH: Cytotoxicity at 2uM final concentration against transgenic Leishmania Mexicana promastigotes LmGT2 that are glucose transport deficient and complemented with the L. Mexicana glucose transporter 2. Activity is measured by DNA content using SYBR green in vitro.

Consider 35 molecules from ChEMBL document CHEMBL3433997, “St. Jude Leishmania screening dataset” (2016).

Sequence of Solute carrier family 2, facilitated glucose transporter member 1 (Homo sapiens) (P11166 whole entry): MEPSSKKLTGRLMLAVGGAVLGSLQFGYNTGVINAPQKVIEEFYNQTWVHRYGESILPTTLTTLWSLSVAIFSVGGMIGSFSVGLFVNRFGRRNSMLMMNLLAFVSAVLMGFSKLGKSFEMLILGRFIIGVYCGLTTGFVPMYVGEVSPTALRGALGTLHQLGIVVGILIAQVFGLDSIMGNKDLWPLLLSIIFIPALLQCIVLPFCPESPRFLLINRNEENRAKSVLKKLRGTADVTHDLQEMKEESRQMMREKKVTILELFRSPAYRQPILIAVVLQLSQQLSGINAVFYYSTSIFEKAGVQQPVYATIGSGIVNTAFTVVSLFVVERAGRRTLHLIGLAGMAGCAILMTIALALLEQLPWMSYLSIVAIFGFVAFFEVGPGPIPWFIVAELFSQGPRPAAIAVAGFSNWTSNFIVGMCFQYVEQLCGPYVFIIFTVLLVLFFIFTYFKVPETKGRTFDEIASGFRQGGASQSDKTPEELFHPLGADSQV

As for `COc1ccc(CCNCCCCCCNCCc2ccc(Cl)cc2)c(Cl)c1OC`, the figures for the inhibition in assay [1], in assay [2] and in assay [3] were 73.4%, 16.7% and 102%, respectively.
For `CCc1ccc(S(=O)(=O)Nc2ccc(CCN(C)C3CCN(C)CC3)cc2)cc1` the same measures were 3.75%, 3.41% and 2.27%.
For `O=C(N[C@@H](CC1CCCCC1)C(=O)NCCc1ccc(Cl)c(Cl)c1)c1ccc(O)c(-c2ccc(Cl)c(Cl)c2)c1` the same measures were 0.23%, 0.3% and 1.25%.
For `Clc1ccc2c(NCc3ccccn3)ccnc2c1` the same measures were 9.87%, 10.9% and 4.77%.
For the molecule `CCN1CCN(c2cc(C)c3cc(NC(=O)c4ccc(OC)c([N+](=O)[O-])c4)ccc3n2)CC1`, the inhibition came out at 2.21% in assay [1], 2.42% in assay [2] and 2.13% in assay [3].
`COc1ccc(CCCCN2C(=O)C(c3ccccc3)(c3ccccc3)N=C2N)cc1`: the inhibition in assay [1] is 3.36%; in assay [2], 4.05%; in assay [3], 0.32%.
In the case of `CCN(CC)CCCC(C)Nc1c2cc(OC)ccc2nc2cc(Cl)c([N+](=O)[O-])cc12` (stereo not given), the inhibition in assay [1] amounted to 1.29%; in assay [2] it was 0.73%; in assay [3], 0.82%.
For `CCOC(=O)/C(=N\OC(C)(C)C(=O)NCc1ccc(O)c(O)c1)c1csc(NC(c2ccccc2)(c2ccccc2)c2ccccc2)n1` the same measures were -2.31%, -1.09% and -1.17%.
In the case of `CCN(CC)c1nc(Nc2cc(C)ccc2C)nc(Nc2ccccc2O)n1`, the figures for the inhibition in assay [1], in assay [2] and in assay [3] were 4.16%, 5.53% and 4%, respectively.
For `CC(C)(C)CCN1CCC(CNC(=O)c2cc(-c3cccc(Cl)c3)cs2)C1` (stereo not given) the same measures were 0.6%, -0.8% and -1.21%.
In the case of `CN(CCCN(C)c1cc(NC(=O)c2ccc(F)cc2)ccn1)Cc1cccc(F)c1`, the values for the inhibition in assay [1], in assay [2] and in assay [3] were 5%, 5.98% and 4.86%, respectively.
For `Fc1ccc2[nH]c(-c3cccc(-c4ccc(CNCc5ccccc5)cc4)c3)nc2c1` the same measures were 7.37%, 9.95% and 4.2%.
In the case of `COc1ccc(-c2ccc(NC(=O)c3cccs3)cc2)cc1CN1CCCN(C)CC1`, the inhibition in assay [1] is 3.24%; in assay [2], 3.15%; in assay [3], -1.12%.
The matching figures for `Cc1cc(=NN=Cc2cccc(Cl)c2)c2ccc(F)cc2[nH]1`: 0.61%, 1.03% and 1.04%.
For `Cc1cc(N[C@@H](Cc2ccccc2)C(=O)NCc2cccs2)nc(NCC2CCCCC2)n1` the same measures were 3.33%, 2.71% and -0.41%.
For `Cc1ccc(C(C)C)c(Oc2ccc3nc(N)nc(N)c3c2)c1` the same measures were 13.2%, 8.97% and 5.01%.
As for `CN1CCCN(Cc2cccc(-c3cccc(NC(=O)c4cccc(Cl)c4)c3)c2)CC1`, the inhibition in assay [1] came to 13.4%; in assay [2], 9.81%; in assay [3], 9.71%.
Take `COc1ccc2c(c1)CC(NCc1ccc(-c3ccc4nc[nH]c4c3)cc1)C2` (stereo not given): the figures for the inhibition in assay [1], in assay [2] and in assay [3] were 4.22%, 2.21% and 1.31%, respectively.
The matching figures for `CCN1CCC(N(Cc2ccc(-c3ccc(C(F)(F)F)cc3)cc2)C(=O)Cn2c(CCc3cccc(F)c3F)cc(=O)c3c2CCC3)CC1`: 1.27%, 0.83% and 0.64%.
On to `CCOC(=O)c1c(-c2ccccc2)nc2c(sc3ccccc32)c1O`, for which the results for the inhibition in assay [1], in assay [2] and in assay [3] were 5.5%, 5.15% and 5.35%, respectively.
For `O=C(Nc1cccc(C(F)(F)F)c1)c1cccc2nc(C(F)(F)F)[nH]c12` the same measures were 19.4%, 24.2% and 15%.
For `COCCNCc1cccc(C#Cc2cc3ncnc(Nc4ccc(OCc5cccc(F)c5)c(Cl)c4)c3s2)n1` the same measures were 5.28%, 5.8% and 3.62%.
For `CC(C)(C)CN1C(=O)C(c2ccccc2)(c2ccccc2)N=C1N` the same measures were 2.88%, 2.58% and 1.88%.
For `O=C(NCCCCCN1CCC(c2c[nH]c3ccccc23)CC1)c1ccc(Cl)c(Cl)c1`, the inhibition in assay [1] turned out to be 2.42%; in assay [2] it was 4.92%; in assay [3], 2.52%.
Regarding `COc1ccc(CNCc2cccc(-c3cccc(-c4nc5cccc(C)c5[nH]4)c3)c2)cc1`, the inhibition amounted to 9.14% in assay [1], 8.38% in assay [2] and 7.72% in assay [3].
Regarding `COc1ccccc1CCNc1ncnc2c1[nH]c1ccc(F)cc12`, the figures for the inhibition in assay [1], in assay [2] and in assay [3] were 4.25%, 12.9% and 10.1%, respectively.
The matching figures for `Oc1ccc(CN2Cc3ccccc3OC3(CCN(Cc4c[nH]c5cnccc45)CC3)C2)cc1`: -0.29%, -0.21% and -3.09%.
The matching figures for `Cc1ccccc1Oc1ccc(Nc2ccnc(Nc3cccc(C(N)=O)c3)n2)cc1C(F)(F)F`: 4.26%, 3.48% and 1.52%.
For `O=C(Nc1cc(Cl)ccc1-n1cncn1)C1(c2ccccc2)CC1` the same measures were 2.59%, 6.43% and 5.68%.
As for `Cc1ccc(NC(=O)Cc2noc(CC3CCCN3C(=O)N[C@@H](C)c3ccccc3)n2)cc1` (stereo not given in full), the inhibition turned out to be 3.91% in assay [1], 2.95% in assay [2] and 1.32% in assay [3].
For `CCN(CCCN1CCCCC1)c1cc(C)nc(Nc2ccc(Cl)cc2C)n1` the same measures were 1.07%, 1.21% and 1.9%.
For `O=C(/C=C/c1ccc(Cl)c(Cl)c1)N1CCC(CCN2CCC(c3c[nH]c4ccncc34)CC2)CC1` the same measures were 3.03%, 4.39% and 6.65%.
Take `Cn1cnc(CCNC(=O)c2ccc(-c3ccc(-c4nc5cc(C(F)(F)F)ccc5[nH]4)s3)cc2)c1`: the figures for the inhibition in assay [1], in assay [2] and in assay [3] were 2.93%, 3.77% and 3.14%, respectively.
As to `COc1ccc(CNC(=O)c2cnc3c(O)cccc3c2Nc2cccc(NC(=O)c3ccc(-c4ccccc4)cc3)c2)cc1`, the figures for the inhibition in assay [1], in assay [2] and in assay [3] were 76.8%, 79.7% and 64.3%, respectively.
With `COCCNCc1cccc(-c2ccc3c(Nc4cc(O)c(Cl)cc4F)ccnc3c2)c1`, the values for the inhibition in assay [1], in assay [2] and in assay [3] were 2.97%, 3.2% and 2.93%, respectively.

The inhibition is the drop in the measured response relative to a control, in per cent.
